# Measured values published in ChEMBL document CHEMBL2218924, “A broad activity screen in support of a chemogenomic map for kinase signalling research and drug discovery” (Biochem J, 2013).
# Experiments:
# [1] = target: T1, Ephrin type-A receptor 3 (Homo sapiens) (UniProt P29320); conditions: at 10 µM
# T1 sequence (whole entry): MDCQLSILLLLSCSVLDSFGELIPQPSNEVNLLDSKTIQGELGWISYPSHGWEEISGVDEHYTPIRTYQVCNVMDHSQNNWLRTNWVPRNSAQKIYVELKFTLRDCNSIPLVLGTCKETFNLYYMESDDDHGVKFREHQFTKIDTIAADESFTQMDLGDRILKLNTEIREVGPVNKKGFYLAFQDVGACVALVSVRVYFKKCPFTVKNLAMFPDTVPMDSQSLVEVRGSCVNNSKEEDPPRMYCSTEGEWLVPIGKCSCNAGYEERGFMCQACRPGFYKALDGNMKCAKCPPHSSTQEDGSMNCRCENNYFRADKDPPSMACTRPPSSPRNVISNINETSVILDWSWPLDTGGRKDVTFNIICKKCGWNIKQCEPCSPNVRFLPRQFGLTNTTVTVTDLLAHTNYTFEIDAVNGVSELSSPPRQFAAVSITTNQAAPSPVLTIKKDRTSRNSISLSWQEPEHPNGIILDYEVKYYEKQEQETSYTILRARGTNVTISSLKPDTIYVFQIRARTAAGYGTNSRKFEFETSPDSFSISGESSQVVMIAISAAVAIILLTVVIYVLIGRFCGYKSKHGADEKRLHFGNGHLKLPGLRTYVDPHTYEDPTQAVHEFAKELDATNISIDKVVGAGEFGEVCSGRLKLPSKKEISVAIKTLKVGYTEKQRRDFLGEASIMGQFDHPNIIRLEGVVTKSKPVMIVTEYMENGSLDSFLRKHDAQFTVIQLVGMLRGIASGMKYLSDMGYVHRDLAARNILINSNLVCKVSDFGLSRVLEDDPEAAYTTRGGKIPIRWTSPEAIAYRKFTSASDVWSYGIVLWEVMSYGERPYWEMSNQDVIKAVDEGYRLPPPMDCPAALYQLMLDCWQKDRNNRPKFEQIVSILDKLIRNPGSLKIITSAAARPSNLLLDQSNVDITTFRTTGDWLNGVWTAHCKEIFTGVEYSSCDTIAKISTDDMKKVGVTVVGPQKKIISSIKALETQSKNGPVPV
# [2] = target: Ephrin type-A receptor 5 (Homo sapiens) (UniProt P54756); conditions: at 1 µM
# Ephrin type-A receptor 5 (Homo sapiens), sequence (P54756 whole entry): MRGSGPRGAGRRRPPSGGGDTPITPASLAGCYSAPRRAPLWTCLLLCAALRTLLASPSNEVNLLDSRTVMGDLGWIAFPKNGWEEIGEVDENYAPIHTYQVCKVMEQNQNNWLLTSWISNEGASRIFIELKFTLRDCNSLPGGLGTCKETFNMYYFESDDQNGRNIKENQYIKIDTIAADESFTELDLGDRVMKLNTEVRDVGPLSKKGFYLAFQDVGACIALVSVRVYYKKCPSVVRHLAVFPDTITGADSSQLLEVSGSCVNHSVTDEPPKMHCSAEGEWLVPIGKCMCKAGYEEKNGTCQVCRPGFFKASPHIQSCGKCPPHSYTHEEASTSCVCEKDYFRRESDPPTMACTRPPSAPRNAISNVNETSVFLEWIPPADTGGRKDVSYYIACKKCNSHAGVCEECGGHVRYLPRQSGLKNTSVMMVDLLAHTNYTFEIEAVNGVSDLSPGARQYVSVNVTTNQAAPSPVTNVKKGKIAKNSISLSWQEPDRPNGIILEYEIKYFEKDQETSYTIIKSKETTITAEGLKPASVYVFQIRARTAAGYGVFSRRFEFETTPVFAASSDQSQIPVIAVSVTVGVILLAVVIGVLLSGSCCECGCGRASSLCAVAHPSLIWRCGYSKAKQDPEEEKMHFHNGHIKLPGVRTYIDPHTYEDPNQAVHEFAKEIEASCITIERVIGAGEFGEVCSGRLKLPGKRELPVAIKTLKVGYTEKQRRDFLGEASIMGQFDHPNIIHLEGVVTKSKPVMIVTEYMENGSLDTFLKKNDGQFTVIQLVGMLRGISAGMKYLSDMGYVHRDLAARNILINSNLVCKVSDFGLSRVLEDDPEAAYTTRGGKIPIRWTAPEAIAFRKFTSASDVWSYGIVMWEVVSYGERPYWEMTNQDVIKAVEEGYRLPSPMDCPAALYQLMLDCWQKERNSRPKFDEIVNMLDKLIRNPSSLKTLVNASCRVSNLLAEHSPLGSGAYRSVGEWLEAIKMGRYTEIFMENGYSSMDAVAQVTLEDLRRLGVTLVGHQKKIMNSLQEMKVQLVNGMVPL
# [3] = target: Ephrin type-A receptor 5 (Homo sapiens) (UniProt P54756); conditions: at 10 µM
# [4] = target: Ephrin type-A receptor 7 (Homo sapiens) (UniProt Q15375); conditions: at 1 µM
# Ephrin type-A receptor 7 (Homo sapiens), sequence (Q15375 28-998 limits assumed): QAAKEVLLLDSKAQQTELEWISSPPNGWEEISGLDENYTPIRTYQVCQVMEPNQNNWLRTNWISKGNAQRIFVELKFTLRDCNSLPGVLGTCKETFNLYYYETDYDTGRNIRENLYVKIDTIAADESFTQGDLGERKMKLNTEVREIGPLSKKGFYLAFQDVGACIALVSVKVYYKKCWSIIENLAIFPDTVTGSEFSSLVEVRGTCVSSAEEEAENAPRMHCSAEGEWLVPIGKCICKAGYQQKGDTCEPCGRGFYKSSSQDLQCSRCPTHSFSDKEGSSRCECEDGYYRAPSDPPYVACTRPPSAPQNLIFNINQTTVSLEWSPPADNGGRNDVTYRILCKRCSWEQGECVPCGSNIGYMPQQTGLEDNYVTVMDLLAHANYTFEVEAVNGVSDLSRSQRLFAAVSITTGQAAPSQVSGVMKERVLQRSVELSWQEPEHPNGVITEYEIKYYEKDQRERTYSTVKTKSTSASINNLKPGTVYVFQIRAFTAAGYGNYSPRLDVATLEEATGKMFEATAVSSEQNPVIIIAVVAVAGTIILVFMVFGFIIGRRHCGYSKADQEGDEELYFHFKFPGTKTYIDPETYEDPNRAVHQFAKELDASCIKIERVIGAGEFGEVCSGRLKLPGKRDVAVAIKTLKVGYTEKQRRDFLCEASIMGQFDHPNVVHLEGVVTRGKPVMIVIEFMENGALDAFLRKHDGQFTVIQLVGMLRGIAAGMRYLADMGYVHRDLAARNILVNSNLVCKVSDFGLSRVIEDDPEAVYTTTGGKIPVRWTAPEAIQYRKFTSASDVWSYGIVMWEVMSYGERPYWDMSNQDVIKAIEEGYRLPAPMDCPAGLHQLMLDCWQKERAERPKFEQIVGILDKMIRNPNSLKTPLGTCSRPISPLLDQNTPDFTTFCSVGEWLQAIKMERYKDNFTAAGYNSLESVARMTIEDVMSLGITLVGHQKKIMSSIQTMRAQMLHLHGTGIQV
# [5] = target: Ephrin type-A receptor 7 (Homo sapiens) (UniProt Q15375); conditions: at 10 µM
# [6] = target: T2, Ephrin type-A receptor 8 (Homo sapiens) (UniProt P29322); conditions: at 1 µM
# T2 sequence (whole entry): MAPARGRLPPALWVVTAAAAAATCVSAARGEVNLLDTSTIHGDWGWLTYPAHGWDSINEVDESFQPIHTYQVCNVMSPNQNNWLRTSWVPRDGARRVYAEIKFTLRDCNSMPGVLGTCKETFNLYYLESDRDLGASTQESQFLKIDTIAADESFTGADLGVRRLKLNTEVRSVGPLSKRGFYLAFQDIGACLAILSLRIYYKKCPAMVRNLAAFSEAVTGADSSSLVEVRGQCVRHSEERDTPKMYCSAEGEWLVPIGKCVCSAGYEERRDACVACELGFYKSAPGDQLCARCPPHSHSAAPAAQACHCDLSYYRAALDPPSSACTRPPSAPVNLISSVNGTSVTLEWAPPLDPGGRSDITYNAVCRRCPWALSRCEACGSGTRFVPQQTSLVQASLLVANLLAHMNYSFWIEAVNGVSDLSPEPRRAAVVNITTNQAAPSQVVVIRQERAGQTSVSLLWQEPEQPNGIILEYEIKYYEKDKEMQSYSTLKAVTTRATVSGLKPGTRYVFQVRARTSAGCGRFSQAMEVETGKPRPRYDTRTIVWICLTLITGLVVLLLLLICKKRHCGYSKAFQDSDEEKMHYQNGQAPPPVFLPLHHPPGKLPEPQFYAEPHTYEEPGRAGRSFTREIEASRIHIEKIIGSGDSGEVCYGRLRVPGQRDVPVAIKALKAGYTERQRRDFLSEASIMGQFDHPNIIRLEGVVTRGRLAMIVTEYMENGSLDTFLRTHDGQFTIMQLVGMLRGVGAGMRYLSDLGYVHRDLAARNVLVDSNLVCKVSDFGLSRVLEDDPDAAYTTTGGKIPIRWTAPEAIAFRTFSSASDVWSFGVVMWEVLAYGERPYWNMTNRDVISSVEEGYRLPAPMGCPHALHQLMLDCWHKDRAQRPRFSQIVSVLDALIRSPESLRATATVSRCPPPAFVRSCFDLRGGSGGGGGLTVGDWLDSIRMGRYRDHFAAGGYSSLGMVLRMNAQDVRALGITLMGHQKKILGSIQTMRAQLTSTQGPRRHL
# [7] = target: T2, Ephrin type-A receptor 8 (Homo sapiens); conditions: at 10 µM
# [8] = target: T3, Ephrin type-B receptor 1 (Homo sapiens) (UniProt P54762); conditions: at 1 µM
# T3 sequence (whole entry): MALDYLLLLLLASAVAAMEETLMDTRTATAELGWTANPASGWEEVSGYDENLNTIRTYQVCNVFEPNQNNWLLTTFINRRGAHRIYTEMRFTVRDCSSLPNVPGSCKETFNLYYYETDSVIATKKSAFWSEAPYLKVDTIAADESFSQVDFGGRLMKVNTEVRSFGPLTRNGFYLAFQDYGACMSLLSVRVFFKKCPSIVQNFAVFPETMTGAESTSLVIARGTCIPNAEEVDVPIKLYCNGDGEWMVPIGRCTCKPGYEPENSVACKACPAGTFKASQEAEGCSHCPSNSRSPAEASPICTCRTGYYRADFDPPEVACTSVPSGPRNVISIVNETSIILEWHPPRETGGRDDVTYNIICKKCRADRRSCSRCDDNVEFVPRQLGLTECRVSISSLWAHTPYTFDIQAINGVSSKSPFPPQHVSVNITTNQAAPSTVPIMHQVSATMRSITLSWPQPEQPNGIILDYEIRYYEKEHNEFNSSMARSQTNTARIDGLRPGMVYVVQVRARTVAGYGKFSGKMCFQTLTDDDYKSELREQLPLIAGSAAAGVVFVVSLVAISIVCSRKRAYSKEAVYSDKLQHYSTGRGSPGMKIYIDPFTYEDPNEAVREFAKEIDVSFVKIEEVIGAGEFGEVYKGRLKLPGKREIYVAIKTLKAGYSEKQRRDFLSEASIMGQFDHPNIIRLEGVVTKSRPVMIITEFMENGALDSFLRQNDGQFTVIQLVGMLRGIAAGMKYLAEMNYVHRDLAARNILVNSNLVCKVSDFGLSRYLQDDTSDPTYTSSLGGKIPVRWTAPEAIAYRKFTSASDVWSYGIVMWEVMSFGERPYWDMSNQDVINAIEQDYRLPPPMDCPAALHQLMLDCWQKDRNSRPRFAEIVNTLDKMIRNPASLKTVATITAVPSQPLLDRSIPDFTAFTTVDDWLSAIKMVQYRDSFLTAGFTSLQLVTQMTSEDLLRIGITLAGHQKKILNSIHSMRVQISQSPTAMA
# [9] = target: T3, Ephrin type-B receptor 1 (Homo sapiens); conditions: at 10 µM
# [10] = target: T4, Ephrin type-B receptor 2 (Homo sapiens) (UniProt P29323); conditions: at 1 µM
# T4 sequence (whole entry): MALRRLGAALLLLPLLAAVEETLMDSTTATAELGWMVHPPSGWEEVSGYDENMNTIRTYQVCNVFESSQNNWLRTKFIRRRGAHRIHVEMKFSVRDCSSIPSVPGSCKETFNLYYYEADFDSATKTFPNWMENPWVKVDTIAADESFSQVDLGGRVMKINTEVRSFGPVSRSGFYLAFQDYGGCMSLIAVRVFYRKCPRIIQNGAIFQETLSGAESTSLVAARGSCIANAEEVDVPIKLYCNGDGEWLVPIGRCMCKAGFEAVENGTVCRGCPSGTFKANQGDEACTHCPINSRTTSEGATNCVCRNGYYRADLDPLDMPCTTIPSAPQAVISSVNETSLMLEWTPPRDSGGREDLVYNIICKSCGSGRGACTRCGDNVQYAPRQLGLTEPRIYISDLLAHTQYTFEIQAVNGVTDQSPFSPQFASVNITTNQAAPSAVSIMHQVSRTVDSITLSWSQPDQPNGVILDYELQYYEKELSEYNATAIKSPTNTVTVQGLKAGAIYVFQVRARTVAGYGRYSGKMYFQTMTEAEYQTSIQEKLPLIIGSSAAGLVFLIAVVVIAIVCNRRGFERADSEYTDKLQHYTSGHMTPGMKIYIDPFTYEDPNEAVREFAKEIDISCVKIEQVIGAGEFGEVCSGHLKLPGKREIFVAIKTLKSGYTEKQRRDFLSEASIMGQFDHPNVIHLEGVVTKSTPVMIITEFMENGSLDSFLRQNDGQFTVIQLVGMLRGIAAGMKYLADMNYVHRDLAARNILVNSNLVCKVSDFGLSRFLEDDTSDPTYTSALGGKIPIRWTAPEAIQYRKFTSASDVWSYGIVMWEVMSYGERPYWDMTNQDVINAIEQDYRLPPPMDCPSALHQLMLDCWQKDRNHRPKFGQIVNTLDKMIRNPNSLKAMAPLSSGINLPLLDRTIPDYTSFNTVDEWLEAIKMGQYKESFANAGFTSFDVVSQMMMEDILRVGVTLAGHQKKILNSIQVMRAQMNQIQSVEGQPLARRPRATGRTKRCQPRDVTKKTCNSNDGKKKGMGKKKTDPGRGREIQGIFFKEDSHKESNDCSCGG
# [11] = target: T4, Ephrin type-B receptor 2 (Homo sapiens); conditions: at 10 µM
# [12] = target: T5, Ephrin type-B receptor 3 (Homo sapiens) (UniProt P54753); conditions: at 1 µM
# T5 sequence (whole entry): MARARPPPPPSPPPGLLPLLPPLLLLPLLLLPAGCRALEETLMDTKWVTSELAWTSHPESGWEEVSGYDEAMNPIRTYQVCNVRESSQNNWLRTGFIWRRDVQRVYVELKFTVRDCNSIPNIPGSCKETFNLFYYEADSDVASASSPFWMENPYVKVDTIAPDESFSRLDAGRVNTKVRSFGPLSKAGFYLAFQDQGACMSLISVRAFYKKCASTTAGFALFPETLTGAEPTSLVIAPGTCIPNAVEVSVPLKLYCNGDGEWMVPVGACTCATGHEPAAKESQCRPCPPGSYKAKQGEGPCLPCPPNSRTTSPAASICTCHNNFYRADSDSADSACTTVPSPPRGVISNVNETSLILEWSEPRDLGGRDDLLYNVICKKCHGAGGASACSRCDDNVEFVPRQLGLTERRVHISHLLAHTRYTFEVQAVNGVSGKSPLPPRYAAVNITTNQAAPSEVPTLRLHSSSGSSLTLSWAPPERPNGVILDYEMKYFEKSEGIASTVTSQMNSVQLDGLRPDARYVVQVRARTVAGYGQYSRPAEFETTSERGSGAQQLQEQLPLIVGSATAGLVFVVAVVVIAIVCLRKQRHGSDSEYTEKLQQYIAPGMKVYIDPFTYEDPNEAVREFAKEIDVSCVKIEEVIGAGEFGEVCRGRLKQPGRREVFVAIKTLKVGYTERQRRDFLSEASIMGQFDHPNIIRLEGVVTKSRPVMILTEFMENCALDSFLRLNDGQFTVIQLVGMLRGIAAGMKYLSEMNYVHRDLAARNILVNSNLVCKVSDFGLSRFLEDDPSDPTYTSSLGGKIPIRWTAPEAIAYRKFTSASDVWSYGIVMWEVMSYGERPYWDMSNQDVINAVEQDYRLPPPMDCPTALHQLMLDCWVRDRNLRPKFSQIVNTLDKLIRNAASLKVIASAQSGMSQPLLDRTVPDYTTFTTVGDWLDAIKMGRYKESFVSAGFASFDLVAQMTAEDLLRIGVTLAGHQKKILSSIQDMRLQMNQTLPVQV
# [13] = target: T5, Ephrin type-B receptor 3 (Homo sapiens); conditions: at 10 µM
# [14] = target: T6, Ephrin type-B receptor 4 (Homo sapiens) (UniProt P54760); conditions: at 1 µM
# T6 sequence (whole entry): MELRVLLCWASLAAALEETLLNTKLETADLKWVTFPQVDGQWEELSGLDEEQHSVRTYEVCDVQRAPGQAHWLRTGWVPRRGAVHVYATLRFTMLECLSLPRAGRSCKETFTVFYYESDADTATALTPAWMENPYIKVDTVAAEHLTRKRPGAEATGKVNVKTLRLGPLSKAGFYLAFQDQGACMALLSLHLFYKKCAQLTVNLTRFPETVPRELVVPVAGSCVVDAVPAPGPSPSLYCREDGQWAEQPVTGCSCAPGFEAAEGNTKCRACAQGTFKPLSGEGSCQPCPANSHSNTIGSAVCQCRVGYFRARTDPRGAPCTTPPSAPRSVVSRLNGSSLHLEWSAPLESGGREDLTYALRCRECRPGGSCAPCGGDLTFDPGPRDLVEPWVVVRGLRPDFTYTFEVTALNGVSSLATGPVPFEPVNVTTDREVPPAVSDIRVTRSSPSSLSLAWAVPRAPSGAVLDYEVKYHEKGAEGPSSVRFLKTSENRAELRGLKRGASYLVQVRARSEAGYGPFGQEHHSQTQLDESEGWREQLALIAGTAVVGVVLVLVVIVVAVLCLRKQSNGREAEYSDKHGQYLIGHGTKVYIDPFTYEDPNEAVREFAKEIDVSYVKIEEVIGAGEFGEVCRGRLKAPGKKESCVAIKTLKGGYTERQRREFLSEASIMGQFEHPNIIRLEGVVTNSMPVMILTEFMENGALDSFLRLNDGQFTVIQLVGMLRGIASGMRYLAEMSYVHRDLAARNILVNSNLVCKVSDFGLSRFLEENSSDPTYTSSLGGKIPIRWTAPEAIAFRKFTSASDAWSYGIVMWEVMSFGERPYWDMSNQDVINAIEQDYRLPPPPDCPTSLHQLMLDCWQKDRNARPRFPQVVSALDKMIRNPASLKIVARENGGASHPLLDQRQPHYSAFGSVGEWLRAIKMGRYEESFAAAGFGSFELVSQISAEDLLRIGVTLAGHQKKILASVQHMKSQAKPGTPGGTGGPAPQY
# [15] = target: T6, Ephrin type-B receptor 4 (Homo sapiens); conditions: at 10 µM
# [16] = target: Receptor tyrosine-protein kinase erbB-4 (Homo sapiens) (UniProt Q15303); conditions: at 1 µM
# Receptor tyrosine-protein kinase erbB-4 (Homo sapiens), sequence (Q15303 whole entry): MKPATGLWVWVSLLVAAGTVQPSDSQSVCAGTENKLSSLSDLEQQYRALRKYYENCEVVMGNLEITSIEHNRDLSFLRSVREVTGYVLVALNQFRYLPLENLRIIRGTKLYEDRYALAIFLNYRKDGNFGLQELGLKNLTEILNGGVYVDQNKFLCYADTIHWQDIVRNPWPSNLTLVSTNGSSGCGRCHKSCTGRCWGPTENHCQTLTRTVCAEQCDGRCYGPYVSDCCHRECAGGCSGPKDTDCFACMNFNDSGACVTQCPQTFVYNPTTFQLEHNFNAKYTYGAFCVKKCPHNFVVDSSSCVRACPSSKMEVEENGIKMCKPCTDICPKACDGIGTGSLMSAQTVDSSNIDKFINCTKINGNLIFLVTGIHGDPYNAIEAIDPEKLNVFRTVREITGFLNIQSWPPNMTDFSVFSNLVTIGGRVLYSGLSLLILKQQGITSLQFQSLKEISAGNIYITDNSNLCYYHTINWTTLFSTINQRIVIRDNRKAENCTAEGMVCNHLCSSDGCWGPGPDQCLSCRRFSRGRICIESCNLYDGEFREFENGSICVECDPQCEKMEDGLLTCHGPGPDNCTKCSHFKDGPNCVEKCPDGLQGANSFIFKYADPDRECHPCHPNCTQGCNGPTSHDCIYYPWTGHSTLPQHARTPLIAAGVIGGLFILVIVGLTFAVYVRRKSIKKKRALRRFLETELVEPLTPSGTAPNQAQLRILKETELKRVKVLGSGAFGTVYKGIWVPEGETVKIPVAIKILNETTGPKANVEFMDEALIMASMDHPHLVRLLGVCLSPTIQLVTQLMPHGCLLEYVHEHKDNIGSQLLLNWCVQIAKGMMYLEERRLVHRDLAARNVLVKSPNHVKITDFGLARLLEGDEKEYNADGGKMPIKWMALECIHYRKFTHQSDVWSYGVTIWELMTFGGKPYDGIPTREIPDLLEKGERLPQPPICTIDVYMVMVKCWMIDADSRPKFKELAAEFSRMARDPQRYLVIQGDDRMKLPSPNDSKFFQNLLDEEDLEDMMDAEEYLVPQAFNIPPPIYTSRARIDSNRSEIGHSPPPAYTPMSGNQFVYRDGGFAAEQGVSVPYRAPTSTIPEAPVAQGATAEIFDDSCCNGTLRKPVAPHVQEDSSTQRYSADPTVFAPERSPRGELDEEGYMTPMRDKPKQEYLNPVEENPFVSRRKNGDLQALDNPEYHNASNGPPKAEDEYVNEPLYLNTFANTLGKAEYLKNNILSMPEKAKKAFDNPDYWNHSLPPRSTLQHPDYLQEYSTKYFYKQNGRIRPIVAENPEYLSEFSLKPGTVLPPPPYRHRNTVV
# [17] = target: Receptor tyrosine-protein kinase erbB-4 (Homo sapiens) (UniProt Q15303); conditions: at 10 µM
# [18] = target: Focal adhesion kinase 1 (Homo sapiens) (UniProt Q05397); conditions: at 1 µM
# Focal adhesion kinase 1 (Homo sapiens), sequence (Q05397 2-1052 limits assumed): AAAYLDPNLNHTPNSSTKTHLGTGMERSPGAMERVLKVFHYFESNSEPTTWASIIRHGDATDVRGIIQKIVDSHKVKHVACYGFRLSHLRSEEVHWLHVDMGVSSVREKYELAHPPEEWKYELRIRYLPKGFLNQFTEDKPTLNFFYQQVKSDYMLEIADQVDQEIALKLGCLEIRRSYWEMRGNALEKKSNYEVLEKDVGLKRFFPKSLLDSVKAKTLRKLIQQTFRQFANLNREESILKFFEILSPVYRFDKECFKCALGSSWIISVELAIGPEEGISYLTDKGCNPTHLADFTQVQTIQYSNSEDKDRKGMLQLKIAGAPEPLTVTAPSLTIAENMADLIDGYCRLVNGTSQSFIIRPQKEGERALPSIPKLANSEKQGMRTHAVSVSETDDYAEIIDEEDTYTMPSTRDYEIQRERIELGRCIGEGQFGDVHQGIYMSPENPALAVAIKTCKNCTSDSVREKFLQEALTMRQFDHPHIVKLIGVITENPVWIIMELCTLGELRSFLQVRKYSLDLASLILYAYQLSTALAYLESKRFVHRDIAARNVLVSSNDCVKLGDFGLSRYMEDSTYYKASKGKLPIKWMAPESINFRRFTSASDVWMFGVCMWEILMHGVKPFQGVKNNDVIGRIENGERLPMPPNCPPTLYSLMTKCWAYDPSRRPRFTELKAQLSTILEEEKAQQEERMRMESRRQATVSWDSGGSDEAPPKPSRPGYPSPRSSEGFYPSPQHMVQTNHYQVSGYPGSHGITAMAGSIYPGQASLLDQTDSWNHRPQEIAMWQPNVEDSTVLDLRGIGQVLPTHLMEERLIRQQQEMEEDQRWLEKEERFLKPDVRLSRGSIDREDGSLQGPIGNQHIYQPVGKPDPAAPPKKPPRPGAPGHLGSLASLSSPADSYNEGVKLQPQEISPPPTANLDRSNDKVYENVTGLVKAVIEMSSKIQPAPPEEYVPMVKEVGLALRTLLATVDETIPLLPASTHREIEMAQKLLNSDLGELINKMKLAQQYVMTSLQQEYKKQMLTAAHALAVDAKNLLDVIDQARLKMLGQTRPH
compound,measurement,setting,value
O=C1Nc2ccccc2/C1=C1/Nc2ccccc2/C1=N\OCCC(O)CO (stereo not drawn),residual activity,[1],6%
same,residual activity,[2],59%
same,residual activity,[3],23%
same,residual activity,[4],58%
same,residual activity,[5],10%
same,residual activity,[6],72%
same,residual activity,[7],32%
same,residual activity,[8],56%
same,residual activity,[9],8%
same,residual activity,[10],82%
same,residual activity,[11],12%
same,residual activity,[12],117% (inactive)
same,residual activity,[13],112%
same,residual activity,[14],49%
same,residual activity,[15],4%
same,residual activity,[16],107%
same,residual activity,[17],105%
same,residual activity,[18],16%
